From PubChem BioAssay AID652126 (The Scripps Research Institute Molecular Screening Center, 2013)
In all, about 370,000 compounds went through this assay and about 3,700 (1%) were called active. Shown is part of a subset that was picked to be rich in actives. Unmarked numbers belong to inactive results.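 How the source made its calls: active means activation above the mean over all tested compounds plus 3 SD (cut at about 0.9% in these data); inactive means the rest.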

These molecules were tested on Nuclear hormone receptor DAF-12 (Strongyloides stercoralis) (assay: ssDAF-12 driven luciferase reporter activation – cell-based, luminescence, HEK293, GRIP1 co-expression, lit1-tk-luc, primary screen (AID 652126;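 further: 0% = DMSO-only wells and 100% = 3 µM delta7-dafachronic acid wells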)). Conditions: HEK293 ssDAF-12/GRIP1 lit1-tk-luc reporter, at 6.8 µM, hits give high values, % of 3 µM dafachronic acid response.
For c1ccc(-c2csc(N3CCc4ccccc4C3)n2)cc1, the activation was 0.8%.
CC(C)c1ccc(N(C(=O)c2ccco2)C(C(=O)NC2CCCC2)c2cccnc2)cc1 (configuration not stated) was tested, and the activation was -0.62%.
With Cc1cc(C)nc(NS(=O)(=O)c2ccc(N/C=C\C(=O)c3cccs3)cc2)n1 the activation was 1.14% (active).
In the case of Cc1cc(NC(=O)CSCc2ccccc2C)no1, the activation is reported as -1.6%.
Molecule COC(=O)[C@]12C[C@H](CC(=O)NCC34CC5CC(CC(C5)C3)C4)C(=O)N(Cc3ccc(Cl)cc3Cl)C1=C[C@H](COCc1ccccc1)O[C@@H]2C has an activation of -0.9%.
Cc1nc2ccc(S(=O)(=O)NCC(=O)O)cc2s1 showed an activation of -0.93%.
Molecule CCC(=O)c1c(CC)c2n3c1=CC[C@H]3CC(Br)C=2 (some centres not stated) has an activation of -1.9%.
For Cc1noc(C)c1/C=N/Nc1ccc2ccccc2n1, the activation was 1.61% (active).
Molecule CCn1c(=O)n2n(c1=O)[C@@]1(C=C3CCCC[C@H]32)N=C(NC(=O)c2ccccc2)N(Cc2ccccc2)[C@H]1Cc1ccccc1 has an activation of -1.66%.
O=C(c1cnn(-c2ccc(Cl)cc2)c1)c1ccccc1O was tested, and the activation was 1.24% (active).
O=C(CSc1nnc(-c2ccccn2)n1-c1ccccc1)Nc1ccc2cn[nH]c2c1 was tested, and the activation was -0.07%.
For O=C(c1ccccc1)c1cc(-c2ccccn2)c(N2CCOCC2)s1, the activation was -1.53%.
O=C(CNC1CCCCC1)NCC1(c2ccccc2)CCCC1 showed an activation of -1.46%.
For CC/C(O)=C1\C(=O)CC(C)(C)CC1=NCCc1nc2ccccc2[nH]1, the activation was -1.35%.
For O=C1NC(Nc2nc3ccccc3s2)(C(F)(F)F)C(=O)N1C1CCCCC1 (configuration not stated), the activation was -1.03%.
For Cc1ccc(SCCSc2ncccn2)cc1, the activation was 0.96% (active).
For Cc1ccc(N/C=C/C(=O)c2ccccc2)cc1C, the activation was 3% (active).
O=C(CN1CCSCC1)N/N=C/c1ccc(F)cc1F showed an activation of -1.01%.
Cn1ncc2c(NNC(=O)Cc3cccc4ccccc34)ncnc21 gave an activation of -1.61%.
With COc1ccc(NC(=O)c2ccc(OC)cc2)cc1 the activation was 0.92% (active).
Cn1c(=O)c(Sc2ccc(Cl)cc2)c(O)c2ccccc21 gave an activation of 0.04%.
With COc1ccc(O)c(C(=O)c2cnc3onc(C(C)C)c3c2)c1 the activation was -0.89%.
N#Cc1ccc(C2N=C(c3ccccc3)NO2)cc1 (configuration not stated) showed an activation of 0.03%.
COC(CNC(=O)[C@H](Cc1ccccc1)NC1(C(=O)NC2CCCCC2)CCCCC1)OC showed an activation of -1.29%.
Work on COc1ccccc1NC(=O)c1cc(Cl)nnc1Cl yielded an activation of -0.66%.
N#Cc1c(NC(=O)c2ccc(N3CCOCC3)c([N+](=O)[O-])c2)sc2c1CCCC2 showed an activation of -1.7%.
With Cc1ccc2nc(-c3ccccc3)c(CC3CCCCC3)n2c1 the activation was 1.3% (active).
C=CCN1C(=O)[C@H](CC(=O)NCCCN2CCCC2=O)[C@@]2(C(=O)OCC)CCCC=C12 showed an activation of -0.32%.
For O=c1[nH]c(CCl)nc2cc(-c3ccc(Cl)cc3)sc12, the activation was 1.53% (active).
CN(CCO)S(=O)(=O)c1ccc2c(c1)C(=O)c1cc(S(=O)(=O)N(C)CCO)ccc1-2 showed an activation of -1.38%.
For COc1ccc([C@H]2OC(=O)C[C@H]2C(=O)N2CCN(c3ccccc3F)CC2)cc1OC, the activation was -0.67%.
Cc1ccc(/C=C2\CCn3c2nc2cc(C(=O)O)ccc2c3=O)c(C)c1 was tested, and the activation was -1.16%.
CN1C[C@]2(C=C3CCCCC3n3c(=O)n(-c4ccccc4)c(=O)n32)N=C1NC(=O)c1ccccc1 (some centres not stated) gave an activation of 0.04%.
In the case of COC(=O)[C@]12C[C@H](CC(=O)NCc3ccccc3)C(=O)N(Cc3ccccc3)C1=C[C@H](COCc1ccccc1)O[C@@H]2C, the activation is reported as -1.73%.
CC(=O)Nc1ccc(S(=O)(=O)Nc2nccc(/C=C/c3ccccc3F)n2)cc1 showed an activation of -0.24%.
For COc1ccc(N2CCN(CCNS(=O)(=O)c3ccc(C(C)(C)C)cc3)CC2)cc1, the activation was -0.72%.
For COC(=O)c1cccc(Cn2ccc3ccc(-c4ccc5ccn(C(=O)C6CCCCC6)c5c4)cc32)c1, the activation was -1.1%.
In the case of COc1cc2ccccc2cc1C(=O)Nc1ccccc1C, the activation is reported as 1.32% (active).
For CCCCOCCCNC(=O)C[C@H]1C[C@@]2(C(=O)OC)C(=C[C@H](C(C)(C)C)O[C@@H]2C)N(CCc2ccc(OC)c(OC)c2)C1=O, the activation was -1.19%.
For c1ccc(-c2c[nH]c(-c3ccccc3)c2)cc1, the activation was 0.36%.
O=S(=O)(Nc1ccc2nc(-c3ccco3)[nH]c2c1)c1ccccc1 showed an activation of -0.88%.
Work on Cc1cc(C(=O)NN=C/C=C/c2ccco2)n[nH]1 yielded an activation of -0.85%.
COC(=O)C1CN(Cc2ccc(F)cc2)CCS(=O)(=O)N1Cc1ccc(Cl)cc1 (configuration not stated) gave an activation of -1.29%.
Work on COC(=O)C[C@@H]1CC[C@@H]2[C@@H](COc3ccc(NC(=O)Nc4ccc(F)c(F)c4)cc3C(=O)N2C)O1 yielded an activation of -1.37%.
In the case of NC(=O)Nc1ccccc1C(=O)NCCc1ccccc1, the activation is reported as 1.06% (active).
With COc1ccc(C(CNC(=O)c2cc3c(s2)CCCC3)N2CCOCC2)cc1 (configuration not stated) the activation was -1.09%.
Molecule COP(=O)(O)CNC(=O)OCc1ccccc1 has an activation of -0.73%.
For C=CCN1C(C(=O)OC)CN(Cc2cn(Cc3ccccc3)nn2)CCS1(=O)=O (configuration not stated), the activation was -1.67%.
Cc1cccc(C(=O)Nc2c(-c3ccc(F)cc3)nc3ncccn23)c1 gave an activation of -1.19%.
Work on CCSC1=C(C#N)C(=O)n2c1cc1c2CCCC1 yielded an activation of -0.32%.
For Cc1csc(NC(=O)Nc2ccccc2[N+](=O)[O-])n1, the activation was 2.54% (active).
With COc1ccccc1C(=O)NC1CCCCN(C(C)C)C1=O (configuration not stated) the activation was -0.64%.
O=c1onc(-c2c(F)cccc2F)n1-c1ccccc1Cl was tested, and the activation was 1.01% (active).
In the case of COc1ccc(C2=Nc3cc(C)ccc3OC2)cc1, the activation is reported as 1.43% (active).
O=C(CSc1nnc(COc2ccccc2)n1-c1ccc(Cl)cc1)Nc1ccc2c(c1)OCO2 gave an activation of -0.91%.
With C=CCN1[C@H](CC(C)C)COc2cccc(N3CCCC3)c2S1(=O)=O the activation was -1.93%.
c1ccc(-c2cc(-c3ccccc3)[nH]n2)cc1 was tested, and the activation was 2.27% (active).
For CC(C)NC(=O)CSc1nnc(COc2ccccc2Cl)o1, the activation was 1.16% (active).
In the case of CCC(C)C(=O)Nc1cc([N+](=O)[O-])ccc1Cl (configuration not stated), the activation is reported as -1.16%.
COc1ccc(Cn2cc(CN3[C@@H](CC(C)C)COc4cc(Br)ccc4S3(=O)=O)nn2)cc1 showed an activation of -0.66%.
In the case of O=S(=O)(c1ccccc1)N1CCC(c2nc3ccccc3o2)CC1, the activation is reported as -1.57%.
CC1CCN(c2ccc(S(=O)(=O)Nc3cc(C(=O)O)cc(C(=O)O)c3)cc2[N+](=O)[O-])CC1 was tested, and the activation was -1.44%.
Work on COC(=O)[C@H](C(C)C)N1CCc2nnn(Cc3ccc(C)cc3)c2-c2ccccc2S1(=O)=O yielded an activation of -1.89%.
In the case of Cc1ccc(CN2CCCCC(NC(=O)C3CCCCC3)C2=O)cc1 (configuration not stated), the activation is reported as -0.73%.
With Cc1ccc(S(=O)(=O)/N=C2\C=C(NS(=O)(=O)c3ccc(C)cc3)C(=O)c3ccccc32)cc1 the activation was -0.8%.
Molecule O=C(CSc1nc2ccccc2n1Cc1ccccc1)NNC(=S)Nc1ccccc1 has an activation of -1.45%.
Molecule CCN(CC)C(=O)CC[C@H]1CC[C@]2(CCCN(Cc3ccc(Cl)cc3)C2)O1 has an activation of -0.21%.
For COc1ccc(N2CCN(CCNS(=O)(=O)c3ccc([N+](=O)[O-])cc3)CC2)cc1, the activation was -1.33%.
For C=C(C)C1CC23C(=O)C4(C(=O)c5ccccc5)C[C@@]5(C)CCC(CC2C1(C)C)(C4=O)C35OC (some centres not stated), the activation was -1.03%.
COC(=O)c1sccc1NC(=O)c1ccc(Cl)cc1 was tested, and the activation was 0.94% (active).
Molecule O=C(O)c1ccc([N+](=O)[O-])cc1Sc1ccsc1 has an activation of -1.44%.
With c1ccc(Nc2nc(-c3ccncc3)cs2)nc1 the activation was 1.1% (active).
Cc1nc2ccc(C(=O)N3CCSCC3)cc2s1 was tested, and the activation was -1.17%.
Molecule Brc1ccc2nc(-c3ccccc3)c(Cc3ccccc3)n2c1 has an activation of -0.45%.
With O=C(CN1C(=O)NC2(CCCCC2)C1=O)NCCC1=CCCCC1 the activation was -1.49%.
In the case of COC[C@@H]1CCCN1c1ccc2c(c1)O[C@H](C)CCN(C1CC1)S2(=O)=O, the activation is reported as -1.91%.
For O=S(=O)(c1ccc2c(c1)OCCCO2)N1CCN(S(=O)(=O)c2c(F)cccc2F)CC1, the activation was -0.38%.
With CC(=O)Nc1ccc(NC(=O)COc2ccccc2C(=O)Nc2cccc(Cl)c2Cl)cc1 the activation was 1.78% (active).
Cc1cc(=O)[nH]c(SCC(=O)Nc2ccc(Cl)cc2C)n1 gave an activation of -1.2%.
Molecule C=CCN1C(=O)[C@H](CC(=O)N2CCN(C(=O)OCC)CC2)[C@@]2(C(=O)OCC)CCCC=C12 has an activation of -0.45%.
Work on CCN(CC)CC(=O)Nc1sc2c(c1C(=O)c1ccccc1C)CCC2 yielded an activation of -1.11%.
Molecule OCCC1CN(Cc2ccc(Oc3ncccn3)cc2)CCN1CCc1ccccc1 (configuration not stated) has an activation of -0.5%.
Molecule CC(C)[C@@H]1NC(=O)c2cc([N+](=O)[O-])cc(I)c2NCCC[C@@H](C(=O)NC(CC(=O)O)C(N)=O)NC(=O)[C@H](CO)NC1=O (some centres not stated) has an activation of -1.32%.
Work on O=C(NC1CCCC1)C1CSCCS(=O)(=O)N1Cc1ccccc1 (configuration not stated) yielded an activation of -1.05%.
COc1ccc(C2CC(c3cccs3)=NN2c2nc(C)c(C(C)=O)s2)cc1OC (configuration not stated) gave an activation of -0.94%.
COc1ccc(-n2c(SCC(=O)Nc3ccc(C)c(Cl)c3)nc3ccccc3c2=O)cc1 gave an activation of -2.01%.
In the case of O=C(NCCc1c[nH]c2ccccc12)OCc1cn(-c2c(F)cccc2F)nn1, the activation is reported as -1.14%.
